The subject of the test is Aedes aegypti larvae. In words: larval motility relative to same well at 0 h (fraction); higher = more motile (less active compound), active = 0.4 or less. The conditions noted are these: 10 µM. In outline:
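Aedes aegypti larvae, hatched in pond salt solution with yeast at 25 °C and collected after 18–24 h, were dispensed at about 10 per well (100 µL) in 96-well plates. Compounds were tested at 10 µM, 1% v/v DMSO, with solvent and larvicide control wells on each plate. INVAPP movies (200 frames, 100 ms intervals) were recorded at 0, 2 and 24 h. Relative motility is each well's score divided by its 0 h score, median of three independent larval batches.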

Values without a mark were called inactive.

As for `Fc1ccc(-n2cc(Cn3c(-c4cccc(F)c4)nc4ccccc43)nn2)cc1`, the larval motility is 0.761 (2 h) and 0.415 (24 h).

As for `Clc1ccc(Cn2c(CN3CCCC3)nc3ccccc32)cc1`, the larval motility is 1.09 (2 h) and 1.28 (24 h).

In the case of `COC1CC2CCC(C)C(O)(O2)C(=O)C(=O)N2CCCCC2C(=O)OC(C(C)CC2CCC(OCCO)C(OC)C2)CC(=O)C(C)/C=C(\C)C(O)C(OC)C(=O)C(C)CC(C)/C=C/C=C/C=C/1C` (stereo not drawn), the larval motility by setting is: (2 h) 0.921; (24 h) 1.02.

On to `Nc1cc(-c2nc3ccccc3[nH]2)n[nH]c1=O`, for which the larval motility is 1.17 (2 h) and 1.18 (24 h).

For `COc1cc(C)c2c(Oc3cccc(C(F)(F)F)c3)c(OC)cc(NC(C)CCCN)c2n1` (stereo not drawn), the larval motility (2 h) is 0.654 and the larval motility (24 h) was 0.385 (active).

`COc1ccc(C[C@@H](C)[C@@H](C)Cc2ccc(OC)c(OC)c2)cc1OC`: the larval motility is 0.799 (2 h) and 0.813 (24 h).

In the case of `N#Cc1c(F)c(Cl)c(NCc2ccccc2)c(C#N)c1F`, the larval motility (2 h) is 0.585 and the larval motility (24 h) was 0.978.

For `CN(C)CCNC(=O)c1cccc2cccnc12`, the larval motility was 0.941 (2 h) and 0.825 (24 h).

Regarding `O=C1c2cccc3cccc(c23)C(=O)N1CC1CO1` (stereo not drawn), the larval motility reads like this: (2 h) 0.906; (24 h) 0.936.

Turning to `Oc1ccc(NCc2ccccc2OCc2ccccc2)cc1`, the larval motility (2 h) is 0.844 and the larval motility (24 h) is 1.62.

With `C[C@H](NC(CC(=O)c1ccccc1C(F)(F)F)C(=O)O)c1ccccc1` (stereo partly drawn), the larval motility (2 h) was 0.873 and the larval motility (24 h) is 0.674.

Regarding `N#C/C(=C1/SC[C@H](c2ccc(Cl)cc2Cl)S1)n1ccnc1`, the larval motility (2 h) was 0.983 and the larval motility (24 h) is 1.

Consider `COc1ccc(COc2cc3oc(=O)c4cc(C(C)O)ccc4c3cc2OC)cc1` (stereo not drawn), for which the larval motility is 1.02 (2 h) and 1.2 (24 h).

As to `CC(C)c1cc2c(cc1S(=O)(=O)O)[C@@]1(C)CCC[C@@](C)(C(=O)O)[C@@H]1CC2`, the larval motility by setting is: (2 h) 0.784; (24 h) 0.697.

As for `CCC(C)n1ncn(-c2ccc(N3CCN(c4ccc(OCC5COC(Cn6cncn6)(c6ccc(Cl)cc6Cl)O5)cc4)CC3)cc2)c1=O` (stereo not drawn), the larval motility was 0.656 (2 h) and 0.571 (24 h).

As to `Nc1nc2c(ncn2/C=C2/CC2(CO)CO)c(=O)[nH]1`, the larval motility reads like this: (2 h) 0.842; (24 h) 0.573.

Consider `COc1ccc(NS(=O)(=O)c2ccc(Cl)s2)cn1`, for which the larval motility was 0.931 (2 h) and 1.43 (24 h).

Take `O=C(Nc1ccccc1C(=O)O)c1cccc(Oc2ccccc2)c1`: the larval motility was 0.522 (2 h) and 1.44 (24 h).

Turning to `Clc1cc2nc(C3CCNCC3)n(Cc3ccc(CNCCc4cnc[nH]4)cc3)c2cc1Cl`, the larval motility was 0.575 (2 h) and 0.981 (24 h).

`CCC[C@H](NC(=O)[C@@H]1[C@H]2CCC[C@H]2CN1C(=O)[C@@H](NC(=O)[C@@H](NC(=O)c1cnccn1)C1CCCCC1)C(C)(C)C)C(=O)C(=O)NC1CC1`: the larval motility was 0.881 (2 h) and 0.577 (24 h).

Regarding `COc1cc2c(O)c3c(c(-c4ccc5c(c4)OCO5)c2cc1OC)C(=O)OC3`, the larval motility by setting is: (2 h) 0.887; (24 h) 0.868.

With `C[C@@H](O)[C@H](N)C(=O)NS(=O)(=O)c1cccc(-c2ccc3[nH]ncc3c2)c1`, the larval motility reads like this: (2 h) 0.665; (24 h) 0.913.

Consider `CC1(C)Cc2c(C#N)c(SCCc3ccccc3)nc(N3CCOCC3)c2CO1`, for which the larval motility by setting is: (2 h) 0.485; (24 h) 1.28.

Take `O[C@@](Cn1cnnn1)(c1ccc(F)cc1F)C(F)(F)c1ccc(-c2ccc(OCC(F)(F)F)cc2)cn1`: the larval motility by setting is: (2 h) 0.718; (24 h) 0.564.

Turning to `CCc1cc(O)c(Oc2ccc(C(N)=O)cc2F)cc1F`, the larval motility runs as follows: (2 h) 0.539; (24 h) 0.942.

As for `CCOC(=O)N1CCN(c2ccc(Cl)cc2)CC1`, the larval motility by setting is: (2 h) 1.05; (24 h) 1.36.

Consider `CCOc1ccc(/C=N/NC(=O)C2CC2c2ccc(C(C)(C)C)cc2)cc1OCC` (stereo not drawn), for which the larval motility runs as follows: (2 h) 1.29; (24 h) 1.4.

For `CCOC(=O)/C=C/[C@H](C[C@@H]1CCNC1=O)NC(=O)[C@@H](CC(=O)[C@@H](NC(=O)c1cc(C)on1)C(C)C)Cc1ccc(F)cc1`, the larval motility reads like this: (2 h) 1.26; (24 h) 1.09.

As for `NC[C@H]1O[C@H](O[C@H]2[C@H](O)[C@@H](O[C@H]3O[C@H](CO)[C@@H](O)[C@H](N)[C@H]3O)[C@H](N)C[C@@H]2N)[C@H](N)C[C@@H]1O`, the larval motility runs as follows: (2 h) 0.727; (24 h) 1.43.

The record behind these values is the supplement of paper PMC8540655.
